EWS-Fli inh – inhibitors of EWS/Fli oncoprotein transcriptional activity | actives 0.67% (n = 350,000) | inhibition, % at 12.6 µM | A673 NR0B1-luciferase reporter, viability-normalised;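 active = mean inhibition of at least 50% after viability correction, with every replicate also passing that limit; inconclusive = mean reaches 50% but only one of two replicates passes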;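 note: firefly luciferase signal divided by Alamar Blue viability fluorescence both relative to DMSO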
Env fusion inh – blocks HIV Env-driven cell-cell fusion. HeLa-JRFL Env/CEM21 cell fusion, luciferase. inhibition, % at 12.3 µM. actives 1.1% (n = 360,000). AID 651610;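 active = mean replicate inhibition score of at least 50 and every replicate individually at or above 50; inconclusive = only one of the two criteria met; inactive = mean below 50 and not all replicates reaching 50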;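 note: 0% = plate neutral controls and 100% = maraviroc near 300 nM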
GAA850 FXN act – frataxin GAA850 promoter activation; actives 0.56% (n = 360,000); activation, % at 6 µM; HEK293 lucGAA850 FXN promoter luciferase reporter, 24 h; percent of 10 µM SAHA response;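 active = activation above the average of all compounds screened plus 3 SD, cutoff fixed separately per campaign, cut at about 7.5% in these data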;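 note: 0% = DMSO wells and 100% = 10 µM SAHA wells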
F508del corr – correctors of CFTR F508del function in bronchial epithelial cells; AID 720511; actives 0.36% (n = 350,000); activity (quench increase), % at 7.58 µM; CFBE cells, YFP halide quenching; stimulated with forskolin plus potentiator P3; % fluorescence drop versus neutral controls;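 active = mean added fluorescence quench of at least 8% versus neutral control, with both replicates also reaching 8%; inconclusive = only one of the mean or replicate conditions met; inactive = mean below 8% and not both replicates reaching 8%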;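 note: cells transiently co-express mutant CFTR-F508del with the halide-sensitive YFP; corrector assay measuring rescue of mutant channel to the surface after 24 h compound exposure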
PAX8 inh HTS – lowers PAX8-driven luciferase in RMG-I cells; RMG-I TPO-luciferase reporter, SteadyGlo, 24 h; inhibition, % at 12.6 µM; actives 1.2% (n = 360,000); AID 652154;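 active = mean replicate inhibition at least 60% with every replicate also reaching 60%; inconclusive = only one of the two criteria is met; inactive = mean below 60% and not all replicates reaching 60%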;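 note: luciferase light reporting Pax8 driven TPO promoter activity; plate controls were median of neutral control wells for no effect and mitoxantrone controls for full effect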
* = called active by the depositor; ? = inconclusive; . = no result given; [ ] = remark or other dose. Most compounds without a hit are left out; they make up all but 2.5% or so of the library.

SMILES	EWS-Fli inh	Env fusion inh	GAA850 FXN act	F508del corr	PAX8 inh HTS
C[C@@H]1CN([C@H](C)CO)C(=O)Cc2cc(NS(=O)(=O)c3ccccc3)ccc2O[C@H]1CN(C)Cc1ccc2c(c1)OCO2	1	.	.	2	-4
CC(C)C#Cc1ccc([C@@H]2[C@H](CO)N3C(=O)CN(C(=O)C4CCCCC4)C[C@@H]23)cc1	-3	.	.	1	-4
O=C(c1ccccc1)N1CCC(c2nc(-c3ccc(S(=O)(=O)NCC4CCCO4)cc3)no2)CC1 (stereo not drawn)	.	87*	-4	.	.
C[C@@H]1CCCCO[C@@H](CN(C)Cc2ccc(Cl)c(Cl)c2)[C@@H](C)CN([C@H](C)CO)C(=O)c2cc(NS(=O)(=O)c3ccccc3)ccc2O1	-12	-2[16.7 µM]	.	1	-2
Oc1c(C(c2ccccc2)N2CCOCC2)ccc2ccccc12 (stereo not drawn)	0	72*	-1	-4	87*
Cc1ccc(N2C(=O)N3[C@H](c4ccc(Br)cc4)[C@@H]4C(=O)N(C(C)(C)C)C(=O)[C@@H]4[C@]3(C)C2=O)cc1	-4	23	6	3	6
Clc1ccc(CSc2nnc(-c3ccc4c(c3)OCO4)o2)cc1	.	.	0	.	.
O=C(Nc1ccc(F)cc1)Nc1ccc2c(c1)[C@H]1C[C@@H](CC(=O)N3CCCCC3)O[C@H](CO)[C@H]1O2	-1	83*[16.7 µM]	.	0	3
O=C(C[C@H]1C[C@@H]2c3cc(NC(=O)CC4CC4)ccc3O[C@@H]2[C@H](CO)O1)NCc1cc(F)ccc1F	-6	22[16.7 µM]	.	-3	8
O=C(c1ccncc1)N1CC2(C1)[C@@H](c1ccccc1)[C@@H](CO)N2C(=O)c1ccncc1	.	.	.	-4	.
COc1ccc(NC(=O)Nc2ccc3c(c2)C(=O)N([C@H](C)CO)C[C@@H](C)[C@@H](CN(C)S(=O)(=O)c2cccs2)OCCCC[C@H](C)O3)cc1	-2	-8[16.7 µM]	.	0	.
COc1cc(/C=N/NS(=O)(=O)c2ccc(C)cc2)ccc1OCc1ccc(C(=O)O)cc1	.	72*	4	.	100*
COc1cccc(C#Cc2ccc([C@@H]3[C@@H](C#N)N(C(=O)C4CCCCC4)[C@H]3CO)cc2)c1	1	25[16.7 µM]	.	3	77*
Cc1ccc(N/C(N)=N/c2nc(CSc3nnc(C)s3)cc(=O)[nH]2)c(C)c1	69*	-146	6	4	32
CN(C)CCCNC(=O)C[C@H]1CC[C@@H]2[C@@H](COc3ccc(NC(=O)c4cccc(F)c4)cc3C(=O)N2C)O1	-14	-20[16.7 µM]	.	0	-22
C[C@@H]1CN([C@@H](C)CO)C(=O)c2cccc(NC(=O)Nc3ccc(C(F)(F)F)cc3)c2O[C@@H]1CN(C)CC1CCCCC1	61*	.	.	4	.
CO[C@H]1CN(C)C(=O)c2ccc(NC(=O)C3CCC3)cc2OC[C@H](C)N(CC2CCCCC2)C[C@@H]1C	-5	92*[16.7 µM]	.	0	16
COc1cc(-c2nccc3cc4c(cc23)OCO4)cc(OC)c1OC	32	-14	-5	9.2*	-5
C[C@H]1CN([C@@H](C)CO)C(=O)c2cccc(NC(=O)Nc3ccccc3)c2O[C@@H]1CN(C)CC1CC1	1	.	.	1	-22
NC(=S)n1[nH]c(-c2ccc([N+](=O)[O-])cc2)c(N=Nc2cccc(Cl)c2)c1=O	44	57*	-1	0	-4
COc1ccc(NS(=O)(=O)c2cccc(C(=O)NNC(=O)CNC(=O)c3ccc(C)cc3)c2)cc1	0	68*	1	-1	4
CC(Oc1cccc(Br)c1)C(=O)NNC(=O)c1ccccn1 (stereo not drawn)	.	.	5	.	.
C[C@@H]1CCCCO[C@@H](CN(C)Cc2ccc(C(F)(F)F)cc2)[C@H](C)CN([C@H](C)CO)C(=O)c2cc(NC(=O)c3ccccc3)ccc2O1	22	79*[16.7 µM]	.	2	91*
C[C@@H]1CN([C@H](C)CO)S(=O)(=O)c2ccc(-c3cncnc3)cc2O[C@H]1CN(C)C(=O)C1CCC1	-8	-10[16.7 µM]	.	0	.
C[C@H]1CCCCO[C@H](CN(C)C(=O)Nc2ccc(C(F)(F)F)cc2)[C@@H](C)CN([C@@H](C)CO)C(=O)c2cc(NC(=O)Cc3ccccc3)ccc2O1	-8	66*[16.7 µM]	.	4	50
SMILES	EWS-Fli inh	Env fusion inh	GAA850 FXN act	F508del corr	PAX8 inh HTS
Clc1ccc(CSc2nnc(-c3ccncc3)o2)cc1	.	63*	-7	.	.
N#CC(Cc1cccc(CC(C#N)(c2ccccc2)c2ccccc2)c1)(c1ccccc1)c1ccccc1	20	57*	0	-3	-14
CO[C@H]1CN(C)C(=O)c2cccc(C#N)c2OCC[C@@H]2CC[C@@H](OC)[C@H](CN(C)C(=O)[C@@H]1C)O2	-8	5[16.7 µM]	.	.	-2
C[C@H](CO)N1C[C@H](C)[C@@H](CN(C)S(=O)(=O)c2ccc(F)cc2)Oc2cc(C3=CCCCC3)ccc2S1(=O)=O	34	35[16.7 µM]	.	1	.
C[C@@H]1CCCCO[C@@H](CN(C)C(=O)Nc2ccc3c(c2)OCO3)[C@@H](C)CN([C@@H](C)CO)C(=O)c2cc(NC(=O)CCC(F)(F)F)ccc2O1	-4	.	.	0	.
CN(C)/N=C/c1ccc(Sc2ccc([N+](=O)[O-])cc2[N+](=O)[O-])o1	.	15	2	.	6
CC(C)NC(=O)Nc1ccc2c(c1)C(=O)N([C@@H](C)CO)C[C@H](C)[C@@H](CN(C)CC1CCCCC1)O2	-2	-11[16.7 µM]	.	0	-11
COC(=O)[C@H]1[C@H](CO)[C@H]2Cn3c(ccc(-c4ccccc4)c3=O)[C@H]2N1S(C)(=O)=O	-1	.	.	4	-7

From PubChem
